Out of some 53,000 compounds screened, about 900 (1.7%) showed an effect of 50% or more. The full list was thinned out, with strong results kept by preference.
system: Mycobacterium tuberculosis; assay: Cornell - Phenotypic assay to identify agents that inhibit growth of Mycobacterium tuberculosis; type: functional; parameters: scale not given: direction of the effect not stated beside the values; conditions: 10 mM as filed; unlikely as a test dose

Going from `O=C(CC1CC1)NC[C@]12COC[C@H]1CN(c1ncccn1)C2.O=C(O)C(F)(F)F` to `CCc1cnc(N2CC[C@H]3[C@@H]2CCC(=O)N3c2cccnc2)nc1.O=C(O)C(F)(F)F.O=C(O)C(F)(F)F`, the “Percent Effect” value rises from 0.6787% to 5.714%.

Going from `CCOCC1CN(Cc2cnn(C)c2)Cc2ncn(C)c21` (stereo not given) to `Cc1cnn(CC2CCCN2Cc2nc3ccccc3n2C)c1` (stereo not given), the “Percent Effect” value rises from 21.37% to 81.85%.

Going from `Cc1ccc(CN2C[C@H](OCCN(C)C)[C@H]3COC[C@H]32)o1.O=C(O)C(F)(F)F.O=C(O)C(F)(F)F` to `CNC(=O)c1cccc(CC2COCCN(Cc3ccc(C)o3)C2)n1` (stereo not given), the “Percent Effect” value falls from 19.04% to 0.6767%.

Compared with `CCCNC(=O)CCNC(=O)N1CCC(=Cc2ccccc2)CC1`, `CCNC(=O)N1CCC(=Cc2ccccc2)CC1` is higher in “Percent Effect” value: -1.003% for the first, 31.8% for the second.

Going from `CNC(=O)N1CCC(=Cc2ccccc2)CC1` to `Cc1cc(NC(=O)c2ccccc2Br)n(C)n1`, the “Percent Effect” value falls from 50.2% to 11.86%.

First: COC(=O)N1CCC(CNC(=O)C2CCN(S(C)(=O)=O)CC2)CC1
Second: CN1CCOC(C)(C(=O)N2CCN(C3CCCC3)CC2)C1 (stereo not given)
The “Percent Effect” value of the first is higher: -2.459% for the first, -58.81% for the second.

First: COc1ccccc1OCCNCCn1cccn1
Second: CCn1ccc(-c2cc(NCCCOc3ccccc3C)nc(C)n2)n1
The “Percent Effect” value of the first is lower: 4.031% for the first, 93.67% for the second.

Going from `CCn1ccc(-c2cc(NCCCOc3cccc(C)c3)nc(C)n2)n1` to `Cc1nccc(-c2cccc(NCC(=O)N3CCNC(=O)C3)c2)n1`, the “Percent Effect” value falls from 27.92% to 4.567%.

Going from `CC1(C)OC(=O)N(CCOc2ccc(F)cc2)C1=O` to `CC(=O)Nc1ccc(Oc2ccc3c(c2)OCO3)nc1`, the “Percent Effect” value falls from 15.77% to 12.25%.

Going from `CNC(=O)CNCC1(O)CCCN(Cc2ccc(F)c(F)c2)C1=O` (stereo not given) to `CCc1ccc(C(=O)NCC2CCCN2CC)o1` (stereo not given), the “Percent Effect” value rises from -12.88% to 3.045%.

Compared with `Cc1ccsc1CN(c1nc(CCN)nc2ccccc12)C1CC1`, `NCCc1nc(N(Cc2nccs2)C2CC2)c2ccccc2n1` is lower in “Percent Effect” value: 64.64% for the first, -24.34% for the second.

First: NCCc1nc(N(Cc2cncs2)C2CC2)c2ccccc2n1
Second: Cc1cnn(CC2CCCCN2Cc2nc(N)c3ccccc3n2)c1 (stereo not given)
The “Percent Effect” value of the first is lower: -19.06% for the first, 31.76% for the second.

Going from `CN(C)C(CNC(=O)c1cccc(C(N)=O)c1)c1ccccc1Cl` (stereo not given) to `CN(Cc1nnc(-c2cccs2)o1)C(C(N)=O)c1cccc(F)c1` (stereo not given), the “Percent Effect” value rises from -40.94% to 15.31%.

Going from `N#Cc1nccnc1N1CCC(Cc2ccccc2)C1` (stereo not given) to `N#Cc1nccnc1N1CCC(COCc2ccccc2)C1` (stereo not given), the “Percent Effect” value falls from 17.71% to 4.332%.

First: N#Cc1nccnc1N1CCC(CSc2ccccc2)C1 (stereo not given)
Second: Cc1cnn(CC2CCCN2Cc2noc(-c3ccccc3)n2)c1 (stereo not given)
The “Percent Effect” value of the first is higher: 53.28% for the first, 10.45% for the second.

First: CC(C)C(NC(=O)c1cnc(N2CCOCC2)nc1)c1cccs1 (stereo not given)
Second: CC(C)C(NC(=O)c1ccc(N2CCOCC2)nc1)c1cccs1 (stereo not given)
The “Percent Effect” value of the first is higher: 69.04% for the first, 5.892% for the second.

First: CC(C)C(NC(=O)c1nc(N2CCOCC2)ncc1Cl)c1cccs1 (stereo not given)
Second: CCc1nc(CN(C)Cc2ncc(-c3cccs3)o2)cs1
The “Percent Effect” value of the first is lower: 19.79% for the first, 22.49% for the second.

Compared with `CC(C)N1CC2(CCCN(c3ccccn3)C2)CCC1=O` (stereo not given), `O=S(=O)(NCC1COc2ccccc2C1)N1CCCC1` (stereo not given) is higher in “Percent Effect” value: 8.106% for the first, 15.67% for the second.

Compared with `CC(=O)c1ccc(Nc2nc(N)nc3c2nc(C)n3C)cc1`, `Cc1nc2c(Nc3ccc(C#N)cc3)nc(N)nc2n1C` is lower in “Percent Effect” value: 11.87% for the first, 2.918% for the second.

Compared with `Cc1nc2c(Nc3cccc(C#N)c3)nc(N)nc2n1C`, `COc1cccc2c1OCC(CNc1cc(N)nc(SC)n1)C2` (stereo not given) is lower in “Percent Effect” value: 106.8% for the first, 106% for the second.

First: CCc1nc(CN(C)Cc2nnc(-c3cccs3)o2)cs1
Second: COc1cccc2c1OCC(CNc1ccc(C)nn1)C2 (stereo not given)
The “Percent Effect” value of the first is higher: 57.32% for the first, 22.84% for the second.

Compared with `Cc1cnn(CC2CCCN2Cc2coc(-c3cccc(F)c3)n2)c1` (stereo not given), `Cc1cnn(CC2CCCN2CCc2nc3ccccc3c(=O)[nH]2)c1` (stereo not given) is higher in “Percent Effect” value: 42.46% for the first, 106.5% for the second.

Going from `OC(COCc1ccco1)CN1CCC(Cn2cccn2)CC1` (stereo not given) to `Cc1cnn(CC2CCCN2C(=O)CCc2nc3ccccc3[nH]2)c1` (stereo not given), the “Percent Effect” value rises from -18.82% to 16.22%.

Going from `COc1ccc2c(c1)OCC(CNc1cc(N)nc(SC)n1)C2` (stereo not given) to `COc1ccc2c(c1)OCC(Cc1ccc(N)nc1C)C2` (stereo not given), the “Percent Effect” value falls from 106.6% to 38.23%.

Compared with `COc1ccc2c(c1)OCC(Cc1ccc(C)nc1N)C2` (stereo not given), `COc1cccc2c1OCC(Cc1ccc(N)nc1C)C2` (stereo not given) is higher in “Percent Effect” value: 9.156% for the first, 28.19% for the second.

First: COC(=O)c1sccc1S(=O)(=O)NCCc1ccoc1
Second: Cc1ccc(S(=O)(=O)NCCc2ccoc2)s1
The “Percent Effect” value of the first is lower: 39.87% for the first, 103.3% for the second.

Compared with `Cc1ccc(S(=O)(=O)NCC(O)c2ccoc2)s1` (stereo not given), `Cc1nc(C)n(CC2CCCN2Cc2nc3ccccc3c(=O)[nH]2)n1` (stereo not given) is lower in “Percent Effect” value: 10.79% for the first, -38.81% for the second.

In the case of `OC1=C2C(=Nc3n[nH]c(O)c3C2c2ccco2)CCC1` (stereo not given), the “Percent Effect” value is reported as 27.79%.

From ChEMBL document CHEMBL3988442, “University of Dundee, Small-Polar-MMV Screening Library” (2021)
